Whole data set: some 5,800 sequences, median “enrichment r” near 0.68, cut for the highest 2% near 11. Shown is part of a subset that was picked to be rich in the highest values.
T1: UNK ZnF1-6 (called full-length) (human, UniProt Q9C0B0 30-357)
T1 sequence: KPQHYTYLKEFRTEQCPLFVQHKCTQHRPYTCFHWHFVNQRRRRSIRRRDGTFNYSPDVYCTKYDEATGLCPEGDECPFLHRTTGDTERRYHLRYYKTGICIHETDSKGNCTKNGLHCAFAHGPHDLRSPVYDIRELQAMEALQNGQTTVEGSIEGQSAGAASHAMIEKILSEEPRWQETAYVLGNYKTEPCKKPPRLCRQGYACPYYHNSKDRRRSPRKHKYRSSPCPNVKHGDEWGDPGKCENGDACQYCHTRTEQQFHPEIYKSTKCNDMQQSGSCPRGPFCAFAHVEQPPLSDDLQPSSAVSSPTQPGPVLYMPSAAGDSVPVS

B1: chr4:113382420:113382521:+|3pUTR|ENSG00000145362|msi1|FALSE|bound_elsewhere (ssRNA)
RNA: GGGAGUUCUACAGUCCGACGAUCUCUUCAGGUCUUUAGAUCUUGGACAAGUUGGCAGGGUAUUUUAAAAGCUAUAACUACUGUAGUUUUCCAGUUUUCAUUGCUGCUUUAGCAAACCACGCUGUCUUACAGUGGUACUUUCUUCAACAGAGGAUUGAGCAUCA
B2: chr2:171482635:171482736:+|3pUTR|ENSG00000115827|unk|FALSE|unique (ssRNA)
RNA: GGGAGUUCUACAGUCCGACGAUCCAAGAGUGUUUCAGAAUAGGAUGUCUUAAGACUUCAGUCAUGUCAGAGAUUUUUUUUUUUAGGUGAUUAUUGAGUUUCUCCUUCUCCUUUAAGUCAUCACCUUCCUUUUAUGAAAUGAUACAACAGAGGAUUGAGCAUCA
B3: chr9:104535772:104536723:-|CDS|ENSG00000204246|control|control|control (ssRNA)
RNA: GGGAGUUCUACAGUCCGACGAUCGACAAGCUCAUUUCUCUGUUUUAUGGGGUAGUGACACCCAUGCUGAAUCCUAUACUCUAUAGCUUGAGAAAUAAGGAUGUAAAAGCUGCUGUAAAAUAUUUGCUGAACAAAAAACCAAUUCAACAGAGGAUUGAGCAUCA
B4: chr8:23842113:23842214:-|3pUTR|ENSG00000159167|msi1|FALSE|unique (ssRNA)
RNA: GGGAGUUCUACAGUCCGACGAUCACUUUAGACAUUUUUGUGCCAUUAUAUUUGCAUUAUGUAUUUAUAAUUUAAAUGAUAUUUAGGUUUUUGGCUGAGUACUGGAAUAAACAGUGAGCAUAUCUGGUAUAUGUCAUUAUUUAUCAACAGAGGAUUGAGCAUCA
B5: ENSG00000112936:stop:overlap|stop_codon|ENSG00000112936|stop_codon|NA|stop_codon (ssRNA)
RNA: GGGAGUUCUACAGUCCGACGAUCGAUGCAGAGGGCAGAGCAUCUCUGUCACCAGCAUAAGGCCUUGUGCUGCGGAAACCCAGUAGGCUCCUGGAGGCCCUGGUCAGCUUGCUUGGAAUCCAGCAGGCAGCUGGGGCUGAGUGACAACAGAGGAUUGAGCAUCA
B6: ENSG00000170312:stop:overlap|stop_codon|ENSG00000170312|stop_codon|NA|stop_codon (ssRNA)
RNA: GGGAGUUCUACAGUCCGACGAUCGCAAAAUGGCACUGAAUCAUCCAUAUUUUAAUGAUUUGGACAAUCAGAUUAAGAAGAUGUAGCUUUCUGACAAAAAGUUUCCAUAUGUUAUAUCAACAGAUAGUUGUGUUUUUAUUGUUACAACAGAGGAUUGAGCAUCA
B7: chr2:69942770:69942871:+|3pUTR|ENSG00000059728|unk|FALSE|unique (ssRNA)
RNA: GGGAGUUCUACAGUCCGACGAUCUGUUUCCAGAUGUUUCUUUAUGUAAAUAUGACGCCAAUGUAAAUCCUGUGUCAAGAUCAUAGAGAAUGGUGCUUUUUACUACAGUUAGCACAUGCAUUUUUAGAAACUACUACAUGUUUUCAACAGAGGAUUGAGCAUCA
B8: ENSG00000114439:stop:overlap|stop_codon|ENSG00000114439|stop_codon|NA|stop_codon (ssRNA)
RNA: GGGAGUUCUACAGUCCGACGAUCUUCAUUGUAAAACAUUGUGCUUUACCUACUACCCUAGCCUUGUCUUUACCGAGGGAUGCUAGUGAGUCCAAGUGGUGGAAAAUAUAGACUGCAAACAAGUGCUUGUUGCCCCACACGGCCCAACAGAGGAUUGAGCAUCA
B9: ENSG00000117906:stop:overlap|stop_codon|ENSG00000117906|stop_codon|NA|stop_codon (ssRNA)
RNA: GGGAGUUCUACAGUCCGACGAUCAGUCCUUUAGGAAGCAUCAAUGUGGAGGUUUGGGGCUCCAUCCUCAGAGCCAGUCUGCUUAGCUUCACAUUUAGCUCCAGCACUUCACGGUUGUGUAACUUUGGCUUCACUUAAAGGACACAACAGAGGAUUGAGCAUCA
B10: chr12:104348774:104348848:+|3pUTR|ENSG00000198431|msi1_unk|total|mutant (ssRNA)
RNA: GGGAGUUCUACAGUCCGACGAUCCGUUGUCAAGUUUUCCCGGGUUGAAUUUUUUUCUUUUUUCUCCAUGGUGUUAAUGAUAUCCGAGAUGAAAAACGUCCGCAGUUGAUUUUUGUCCAAAAGCAAGUCAUGGCCCGAGUAUCCCAACAGAGGAUUGAGCAUCA
B11: chr10:62094764:62094865:+|3pUTR|ENSG00000150347|msi1|FALSE|unique (ssRNA)
RNA: GGGAGUUCUACAGUCCGACGAUCGAUGAACUCCCCAACCCACUGUGCCCCUCCCGCAACACUACCAGUAGACUUUAGAACCAUAGUUAACUAAGUCUUUUACCUCUGAGAUACUUAAUUCUGGGAAAAUUGGUGACAAUUUUCCAACAGAGGAUUGAGCAUCA
B12: chr22:49888080:49888186:+|3pUTR|ENSG00000100426|unk|FALSE|unique (ssRNA)
RNA: GGGAGUUCUACAGUCCGACGAUCUGGCUUAUUAACAGGGAAGAAGCUUGUUAUAUUCCAGUUGUAAGAAUAGCCUUAGUGUUUAGAUUUUUUUAUGAUAGGGAAGAUGCGGCCAUCACUGGGAUAUUUUCAAAUCCCAAGGACCAACAGAGGAUUGAGCAUCA
B13: chr16:21983864:21984660:-|three_prime_utr|ENSG00000155714|control|control|control (ssRNA)
RNA: GGGAGUUCUACAGUCCGACGAUCAAAGAAAAUUGAGCUGGCAAAAGAUGAAUCUUUCACAAGCAGUGAUGAUAAUGAAAAUGUAGAUUUAGAUAAAAGACUUCAAUAUUAUAGAUAUCCGUGGUCAACUGUGCAUCACCCUGCCAACAGAGGAUUGAGCAUCA
B14: chr18:54155150:54155251:-|3pUTR|ENSG00000134046|unk|FALSE|unique (ssRNA)
RNA: GGGAGUUCUACAGUCCGACGAUCUUUCCACUGGCUUUUGCCUGUAAGAAAAAAAAUGUACCCGAGCACAUAGAGCUUUUUAAUAGCACUAACCAAUGCCUUUUUAGAUGUAUUUUUGAUGUAUAUAUCUAUUAUUCAAAAAAUCAACAGAGGAUUGAGCAUCA
B15: chr3:98797553:98797658:-|3pUTR|ENSG00000057019|msi1|FALSE|unique (ssRNA)
RNA: GGGAGUUCUACAGUCCGACGAUCAUUUCAUUCAUUGAAGAAUCAAUACAUAUUUUGUUUCAAAAUGUUUGAAACAAAAGACAUAGAUGGUAGACUUUUAUUAAAACAUAUAUGGAUGUGGAAAGCACAUAUAUUAAUGCAGUCCAACAGAGGAUUGAGCAUCA
B16: chr18:55223968:55224079:-|3pUTR|ENSG00000196628|unk|FALSE|unique (ssRNA)
RNA: GGGAGUUCUACAGUCCGACGAUCUAUAAAGCUUUGUUUGUCUAGUGCUCUUUUGCUAUAAAAUAGACUGUAGUACACCCUAGUAGGAAAAAAAAAAAACUAAAUUUAAAAAUAAAAAAUAUAUUUGGCUUAUUUUUCGCAGGACAACAGAGGAUUGAGCAUCA
B17: chrX:115010634:115010735:-|CDS|ENSG00000123496|msi1|FALSE|unique (ssRNA)
RNA: GGGAGUUCUACAGUCCGACGAUCUGGAUCAUCAGAGAACAAGCCUAUCAGAUCCAGUUAUUUCACUUUUCAGCUUCAAAAUAUAGGUGAUGUAAACCAACAAACAACUUCAAAUUCAUUGUUUCUAGUUUAGGCCAUUUACAACAACAGAGGAUUGAGCAUCA
B18: chr1:42278343:42278454:-|CDS|ENSG00000198815|unk|FALSE|bound_elsewhere (ssRNA)
RNA: GGGAGUUCUACAGUCCGACGAUCAAAAAGAAAAUGACUUUAAGUGAAAUUUAUCAGUGGAUUUGUGAUAACUUCCCAUAUUAUAGAGAGGCUGGCAGUGGUUGGAAGGUAAGGAUUUUAUUUAAAUUAUUACUUUUAUGAAGUCAACAGAGGAUUGAGCAUCA
B19: chr15:100649042:100649144:+|3pUTR|ENSG00000183475|unk|FALSE|unique (ssRNA)
RNA: GGGAGUUCUACAGUCCGACGAUCUACCUCUGCUUUUCUUUUGCUGUGCUCUUGUUUUUAACUUAUUUUUUUUUUAACAACUGUAGUACACUACCCUGAGACACUGCAUCUCGAUUUCUAUCUCUAGUUAGAGUUGUACUUUUACAACAGAGGAUUGAGCAUCA
B20: chr4:65323451:65323552:-|3pUTR|ENSG00000145242|msi1|FALSE|unique (ssRNA)
RNA: GGGAGUUCUACAGUCCGACGAUCAUCAAGAAAAAGUACAAUACAGGGUGUAUAUUUAUUUUUUGUGUUAUAAAGUUUACUUUUAGUUGCUCUUCUAGAGAUUAUUAGGUAAUAAAUGUGUAUAUACUGUAUAAUUUGCAAUAUCAACAGAGGAUUGAGCAUCA
B21: chr2:99394746:99394872:+|CDS|ENSG00000158417|unk|FALSE|unique (ssRNA)
RNA: GGGAGUUCUACAGUCCGACGAUCGAUGUGAGAAUUGAACGAGAUGCACAAGAAAUGGCUGAUAGUUUAGGAGUUAGAAUUUUUAGUGCAGAAAUUAUUUAUCAUUUAUUUGAUGCCUUUACAAAAUAUAGACAAGACUACAAGCAACAGAGGAUUGAGCAUCA
B22: chr18:68676332:68676434:-|3pUTR|ENSG00000166479|msi1_unk|FALSE|overlapping (ssRNA)
RNA: GGGAGUUCUACAGUCCGACGAUCAUCAAGAUUAUGAGGUUAAAAAUAAUGUGGUUUUAUAUAGCAUAGUGGUUUUAUUUUGUUAGUUAUUUUUAAAGGAGAAGAAAUGUUACUUUUUAACUUUAUACUCAGUUGCAUUAUCAUCAACAGAGGAUUGAGCAUCA
B23: chr12:95514132:95514176:+|3pUTR|ENSG00000111142|msi1_unk|FALSE|overlapping (ssRNA)
RNA: GGGAGUUCUACAGUCCGACGAUCCUUUUAAAUGCUAACUGUUUUUCCCCUUCCUGUCUAGGAAAAUGCUAUAAAGCUCAAAUUAGUUAGGAAUGACUUAUACGUUUUGUUUUGAAUACCUAAGAGAUACUUUUUGGAUAUUUACAACAGAGGAUUGAGCAUCA

The binders below were run against T1, UNK ZnF1-6 (called full-length) (assay: nsRBNS (natural sequence RNA bind-n-seq); RBNS binding buffer (assumed for nsRBNS): 25 mM Tris pH 7.5, 150 mM KCl, 3 mM MgCl2, 0.01% Triton X-100, 500 ug/ml BSA, 20 U/ml SUPERase-In, 4 C; UNK is unkempt and MSI1 is Musashi-1; names of the RNAs are library labels; protein concentration not given here; high values mean tight binding).

| Binder | binding signal [enrichment R] |
| --- | --- |
| B1 | 0.392 |
| B2 | 1.03 |
| B3 | 0.451 |
| B4 | 3.25 |
| B5 | 0.329 |
| B6 | 0.706 |
| B7 | 0.538 |
| B8 | 0.604 |
| B9 | 0.657 |
| B10 | 0.359 |
| B11 | 3.7 |
| B12 | 11.3 |
| B13 | 2.22 |
| B14 | 5.14 |
| B15 | 1.11 |
| B16 | 39.5 |
| B17 | 0.759 |
| B18 | 3.38 |
| B19 | 5.29 |
| B20 | 3.94 |
| B21 | 15.9 |
| B22 | 48.4 |
| B23 | 2.63 |

From article PMC12136788
